Measurements from PubChem BioAssay (NCATS).
Results filed as inconclusive are left out. Activity calls are given as the source filed them. The call rests on the fitted dose curve; in most records, active means well fitted curve in the direction sought with a large enough effect; inconclusive means small, poorly fitted or top-dose-only effect, or another doubt; inactive means no such curve, though single readings can be large; an effect the other way counts as inactive or inconclusive.

How the values were obtained:
[1] = NS1 protein of Zika virus - qHTS assay to identify small molecule inhibitors in human HEK 293 cells (AID 1347053); further: nearly all actives have a fitted effect of over 55% in size; further: potency means the concentration at half of the fitted maximal effect
Outline: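 Following 20 h seeding, HEK 293 cells took compound, then 1 h later ZIKV MR766 (MOI = 0.5). Incubation ran 24 h at 37 C before TR-FRET detection of NS1; a drop in signal indicates inhibition.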

[2] = qHTS of pediatric cancer cell lines to identify multiple opportunities for drug repurposing: Primary screen for TC32 cells (AID 1347089); further: nearly all actives have a fitted effect of over 60% in size; further: potency means the concentration at half of the fitted maximal effect
Outline: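 A viability screen of TC32 cells was run over 48 h, with primary MIPE doses spanning 0.78 nM–46 µM and NPC doses 0.59 nM–46 µM. ATP luminescence (CellTiter-Glo) served as the read-out.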

[3] = qHTS of pediatric cancer cell lines to identify multiple opportunities for drug repurposing: Primary screen for SJ-GBM2 cells (AID 1347091); further: potency means the concentration at half of the fitted maximal effect
Outline: (§1)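 Cell viability, CellTiter-Glo luminescence; 500-1,000 cells/well, 8- or 11-point titration, 48 h compound exposure at 37 degrees C, 5% CO2. Controls: DMSO neutral, bortezomib 2.3 µM final as positive.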

[4] = qHTS of pediatric cancer cell lines to identify multiple opportunities for drug repurposing: Primary screen for SK-N-MC cells (AID 1347093); further: potency means the concentration at half of the fitted maximal effect
Outline: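 Metabolically active cells were quantified by ATP-dependent luminescence (CellTiter-Glo, 15 min at room temperature) following 48 h treatment. Cells had been plated at 500-1,000 per well and settled for 5 h beforehand.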

[5] = qHTS of pediatric cancer cell lines to identify multiple opportunities for drug repurposing: Primary screen for A673 cells (AID 1347092); further: nearly all actives have a fitted effect of over 45% in size; further: potency means the concentration at half of the fitted maximal effect
Outline: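 Titration-based qHTS on A673 cells: MIPE compounds spanned 11 points (0.78 nM to 46 µM final), NPC compounds 8 points (0.59 nM to 46 µM final). Viability after 48 h was measured by ATP luminescence.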

[6] = qHTS of pediatric cancer cell lines to identify multiple opportunities for drug repurposing: Primary screen for DAOY cells (AID 1347090); further: series mostly up to about 46 µM; nearly all actives have a fitted effect of over 55% in size
Outline: as §1

SMILES	Potency [1]	Potency [2]	Potency [3]	Potency [4]	Potency [5]	Potency [6]
C[C@H](NC(=O)Cc1cc(F)cc(F)c1)C(=O)N[C@H](C(=O)OC(C)(C)C)c1ccccc1	inactive	inactive	inactive	14800 nM (active)		
CC(=CC(=O)Nc1ccccc1C(=O)O)c1ccc2ccccc2c1	14800 nM (active)	inactive	inactive	8330 nM (active)		
C=CCNc1c(O)cc2c(O)c1C[C@@H](C)C[C@H](OC)[C@@H](O)[C@@H](C)C=C(C)[C@H](OC(N)=O)[C@@H](OC)C=CC=C(C)C(=O)N2	inactive	1650 nM (active)	526 nM (active)	1180 nM (active)	935 nM (active)	
CC(C)Oc1ccc(C(=O)N[C@H](CNC(=O)CN(C)C)Cc2ccc(-c3cn4cccc([C@H](C)O)c4n3)cc2)cc1Cl	20900 nM (active)	370 nM (active)	148 nM (active)	148 nM (active)	148 nM (active)	
O=C(O)CCCCC(CCSCc1ccccc1)SCc1ccccc1 (stereo not drawn)	inactive	inactive		9350 nM (active)		
Cn1cnc2c(F)c(Nc3ccc(Br)cc3F)c(C(=O)NOCCO)cc21	inactive	inactive	inactive	inactive	inactive	
CCOC(=O)N1CCN([N+]([O-])=NOc2ccc([N+](=O)[O-])cc2C#N)CC1	2960 nM (active)	3700 nM (active)		10500 nM (active)	1180 nM (active)	
O=c1[nH]c(=O)n([C@H]2C[C@@H](O)[C@@H](CO)O2)cc1F	833 nM (active)	930 nM (active)		16600 nM (active)	1870 nM (active)	
N=c1ccn2c(n1)O[C@H]1[C@@H](O)[C@@H](CO)O[C@H]12	inactive	1040 nM (active)		11800 nM (active)	372 nM (active)	
CNC(=O)c1cccc(-c2ccc3c(N4CCOC[C@H]4C)nc(N4CCOC[C@H]4C)nc3n2)c1	inactive	523 nM (active)	105 nM (active)	14.8 nM (active)	148 nM (active)	
O=C1NC(=O)[C@@H](c2cn3c4c(cccc24)CCC3)[C@H]1c1c[nH]c2ccccc12	6620 nM (active)	2340 nM (active)	83.3 nM (active)	46.9 nM (active)	235 nM (active)	
COc1cc(C)c(C=CC(C)=CC=CC(C)=CC(=O)O)c(C)c1C	inactive	inactive	inactive	18700 nM (active)	inactive	
CCNC(=O)c1cc2c(-c3cc(OCCN4CCCC4)c(Cl)cc3Cl)nc(N)nc2s1	inactive	3700 nM (active)	2090 nM (active)	2640 nM (active)	1180 nM (active)	
CC(=O)O[C@H]1C[C@@H]2CC[C@H]3[C@H]4C[C@H]([N+]5(C)CCCCC5)[C@@H](OC(C)=O)[C@@]4(C)CC[C@@H]3[C@@]2(C)C[C@H]1[N+]1(C)CCCCC1	inactive	inactive	inactive	inactive		
O=c1c(O)c(-c2ccc(O)c(O)c2)oc2cc(O)ccc12	inactive	inactive	18700 nM (active)	20900 nM (active)	29600 nM (active)	
O=C(Nc1ccc(Oc2ccnc3[nH]ccc23)c(F)c1)c1cccn(-c2ccc(F)cc2)c1=O	inactive		16600 nM (active)			inactive
CN1C(C(=O)Nc2ccccn2)=C(O)c2sc(Cl)cc2S1(=O)=O	inactive	inactive	inactive	4690 nM (active)		
COc1cccc2c1C(=O)c1c(O)c3c(c(O)c1C2=O)C[C@@](O)(C(=O)CO)C[C@@H]3O[C@H]1C[C@H](N)[C@H](OC2CCCCO2)[C@H](C)O1 (stereo partly drawn)	2960 nM (active)	3700 nM (active)	1180 nM (active)	833 nM (active)	2350 nM (active)	
CCOc1cc2c(c(F)c1OCC)C(=N)N(CC(=O)c1cc(N3CCOCC3)c(OC)c(C(C)(C)C)c1)C2	inactive	inactive	23500 nM (active)	833 nM (active)	9350 nM (active)	
CC(C)(N)c1ccc(-c2nc3ccccc3nc2-c2ccccc2)cc1	18700 nM (active)	inactive	23500 nM (active)	4690 nM (active)	5900 nM (active)	
CCc1nc(-c2cccc(C)c2)c(-c2ccnc(NC(=O)c3ccccc3)c2)s1	10500 nM (active)	inactive	18700 nM (active)	29600 nM (active)	23500 nM (active)	
COc1ccc(CCC(=O)c2c(O)cc(O[C@@H]3O[C@H](CO)[C@@H](O)[C@H](O)[C@@H]3O[C@@H]3O[C@@H](C)[C@H](O)[C@@H](O)[C@@H]3O)cc2O)cc1O	inactive	inactive	inactive	3320 nM (active)		
